Among the test systems are HCT-15 colon; HT29 colon; SNB-75 CNS; SNB-19 CNS; U251 CNS; PC-3 prostate; SK-MEL-5 melanoma; UACC-62 melanoma; LOX IMVI melanoma; SK-MEL-28 melanoma; SK-MEL-2 melanoma; EKVX NSCLC; SN12C renal; UO-31 renal; TK-10 renal; ACHN renal; CAKI-1 renal; A498 renal; CCRF-CEM leukemia; MOLT-4 leukemia.
What all share (test): NCI-60 one-dose screen, 48 h (100 = growth as untreated, 0 = no growth, -100 = all killed)
Common to all, as to conditions: 10 µM

The values below come from PubChem BioAssay (NCI).

The structures appear in SMILES notation. About 83,000 compounds went through this panel and 20% of them were active in at least one assay; those are over-represented in the sample as a whole.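 Single-dose data. Exposure time 48 hours. Values below 10 considered active.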 A number with no mark means an inactive call. Activity calls are given as the source filed them.

As for `O=C(NO)c1ccc(-c2nc3ccc4[nH]ncc4c3c3c2CCCC3)cc1`, the growth with HCT-15 colon was -11% (active); in the test on HT29 colon, 6.1% (active); in the test on SNB-75 CNS, -77.1% (active); with SNB-19 CNS, -19.4% (active); in the test on U251 CNS, -39.1% (active); in the test with PC-3 prostate it was 15.8%. In addition, the growth in the test with SK-MEL-5 melanoma was -88.9% (active); in the test with UACC-62 melanoma, -65.8% (active); with LOX IMVI melanoma, -90.6% (active); with SK-MEL-28 melanoma it was -55% (active); with SK-MEL-2 melanoma, -89.7% (active); in the test with EKVX NSCLC, -19.4% (active). Moreover, the growth with SN12C renal was -13.8% (active); with UO-31 renal, -15.8% (active); in the test on TK-10 renal, 20.2%; in the test with ACHN renal it was 2.16% (active); in the test with CAKI-1 renal it was -0.924% (active); in the test with A498 renal, -49.1% (active). Also, the growth in the test on CCRF-CEM leukemia was 5.08% (active); in the test on MOLT-4 leukemia, 3.76% (active).

For `CC(C)Sc1nc(NC2CC2)c(C#N)c(-c2ccccc2)n1`, the growth is 101% in the test with HCT-15 colon; 87.3% in the test on HT29 colon; 81.3% in the test on SNB-75 CNS; 25.7% in the test with SNB-19 CNS; 50.6% in the test with U251 CNS; 83% with PC-3 prostate. Further, the growth with SK-MEL-5 melanoma was 93.1%; in the test with UACC-62 melanoma it was 87.1%; in the test with LOX IMVI melanoma it was 80.2%; in the test on SK-MEL-28 melanoma it was 110%; in the test with SK-MEL-2 melanoma it was 97.7%; in the test on EKVX NSCLC, 77.4%. Besides, the growth in the test on SN12C renal is 77.5%; in the test on UO-31 renal, 79.4%; in the test with TK-10 renal it was 92.9%; in the test on ACHN renal it was 53.5%; in the test with CAKI-1 renal, 56.8%; with A498 renal, 99.3%. The figures for the growth with CCRF-CEM leukemia and with MOLT-4 leukemia were 96.3% and 102%, respectively.

Turning to `CCCCSc1nc(Nc2ccc(/C(C)=N/NC(N)=S)cc2)c(C#N)c(-c2ccccc2)n1`, the growth with HCT-15 colon was 38.4%; in the test with HT29 colon, 61.2%; in the test on SNB-75 CNS, 96.8%; with SNB-19 CNS, 50%; in the test on U251 CNS, 18.8%; with PC-3 prostate, 28.9%. For the same molecule, the growth in the test with SK-MEL-5 melanoma is 54.9%; in the test on UACC-62 melanoma it was 64.5%; in the test on LOX IMVI melanoma it was 5.73% (active); in the test on SK-MEL-28 melanoma, 66.3%; in the test with SK-MEL-2 melanoma, 90.4%; with EKVX NSCLC, 62.5%. The growth in the test with SN12C renal was 19.8%; in the test with UO-31 renal, 11.8%; with TK-10 renal, 48.8%; in the test on ACHN renal, 14.3%; with CAKI-1 renal it was 33.5%; in the test with A498 renal, 42.1%. Further, the growth is 49.2% with CCRF-CEM leukemia and 47.3% with MOLT-4 leukemia.

Turning to `COc1ccc(-c2nc(Nc3ccccc3S(N)(=O)=O)c3ccccc3n2)cc1`, the growth in the test on HCT-15 colon is 28.1%; in the test with HT29 colon, 8.94% (active); with SNB-75 CNS, 109%; in the test with SNB-19 CNS, 57.7%; in the test with U251 CNS, 3.82% (active); with PC-3 prostate, 55.6%. Also, the growth in the test with SK-MEL-5 melanoma is 61.3%; in the test on UACC-62 melanoma, 56.5%; in the test on LOX IMVI melanoma, -79.9% (active); with SK-MEL-28 melanoma, 76.7%; in the test on SK-MEL-2 melanoma, 110%; with EKVX NSCLC, 65%. Besides, the growth with SN12C renal was 26.3%; in the test on UO-31 renal, 29.2%; in the test with TK-10 renal, 67.4%; in the test with ACHN renal it was 15.3%; in the test on CAKI-1 renal it was 7.47% (active); in the test with A498 renal it was 92%. The growth in the test on CCRF-CEM leukemia is 64.1%; with MOLT-4 leukemia, 21.1%.

As to `CCOC(=O)CNC(=O)CN(Cc1ccccc1)C(=O)[C@@]1(C)CCC[C@]2(C)[C@H]3C[C@H]4C(C(C)C)=C[C@]3(CC[C@H]21)[C@@H]1C(=O)OC(=O)[C@@H]14`, the growth is 18% with HCT-15 colon; 42% in the test on HT29 colon; 81.7% with SNB-75 CNS; 67.7% with SNB-19 CNS; 44.4% in the test on U251 CNS; 39.2% in the test on PC-3 prostate. Further, the growth in the test with SK-MEL-5 melanoma is 83.5%; in the test on UACC-62 melanoma it was 64.4%; in the test with LOX IMVI melanoma, 24%; in the test on SK-MEL-28 melanoma it was 82.5%; with SK-MEL-2 melanoma it was 82.3%; in the test on EKVX NSCLC, 67.6%. The growth is 69% in the test with SN12C renal; 65.5% in the test on UO-31 renal; 90.3% with TK-10 renal; 57% in the test on ACHN renal; 88.3% with CAKI-1 renal; 110% in the test on A498 renal. Moreover, the figures for the growth in the test with CCRF-CEM leukemia and in the test with MOLT-4 leukemia were 15.6% and 27.8%, respectively.

Turning to `O=C1Nc2cc(Cl)ccc2/C1=C/c1ccc(OCc2ccc(Br)cc2F)cc1`, the growth in the test with HCT-15 colon is -31.8% (active); in the test with HT29 colon, 5.82% (active); in the test with SNB-75 CNS, -12.2% (active); in the test on SNB-19 CNS, -45.4% (active); in the test on U251 CNS it was -94.6% (active); in the test on PC-3 prostate it was -42.3% (active). Also, the growth in the test with SK-MEL-5 melanoma was -66.7% (active); in the test on UACC-62 melanoma, -75.2% (active); with LOX IMVI melanoma, -94.5% (active); in the test with SK-MEL-28 melanoma, -60.7% (active); with SK-MEL-2 melanoma, -47.2% (active); in the test with EKVX NSCLC it was -13.7% (active). The growth with SN12C renal is -48.2% (active); in the test on TK-10 renal, -54.8% (active); with ACHN renal it was -79.9% (active); in the test with CAKI-1 renal, -59% (active); with A498 renal, -46.4% (active); in the test on CCRF-CEM leukemia it was 5.01% (active). For the same molecule, the growth in the test with MOLT-4 leukemia was 10.3%.

`COc1ccc(OC)c(/C=N/NC(=O)c2ccc3nc(-c4ccc(Cl)cc4)[nH]c3c2)c1`: the growth with HCT-15 colon was 41.8%; in the test on HT29 colon, 79.7%; in the test with SNB-75 CNS, 72.8%; in the test on SNB-19 CNS it was 54.3%; with U251 CNS, 74.3%; with PC-3 prostate, 41.5%. Also, the growth was 31.2% in the test with SK-MEL-5 melanoma; 75.7% in the test with UACC-62 melanoma; 65.4% in the test on LOX IMVI melanoma; 85.4% in the test with SK-MEL-28 melanoma; 103% in the test on SK-MEL-2 melanoma; 57.5% with EKVX NSCLC. The growth in the test with UO-31 renal was 68%; in the test with TK-10 renal it was 89.1%; in the test with ACHN renal, 46.9%; in the test with CAKI-1 renal, 61.6%; in the test on A498 renal it was 43.8%; in the test on CCRF-CEM leukemia it was 43.9%. Also, the growth in the test on MOLT-4 leukemia is 41.1%.

For `CCOC(=O)C1NN(c2ccc(S(N)(=O)=O)cc2)c2nc3nc(-c4cccs4)cc(-c4cccs4)c3c(=O)n21` (configuration not stated), the growth in the test on HCT-15 colon is 88.5%; in the test with HT29 colon, 73.9%; with SNB-75 CNS, 66.8%; in the test with SNB-19 CNS it was 96.4%; with U251 CNS, 84.5%; in the test with PC-3 prostate, 80%. In addition, the growth in the test with SK-MEL-5 melanoma was 75.5%; with UACC-62 melanoma, 74.8%; with LOX IMVI melanoma, 80.7%; with SK-MEL-28 melanoma, 73.1%; in the test with SK-MEL-2 melanoma, 101%; with EKVX NSCLC it was 91.8%. Also, the growth was 90.2% with SN12C renal; 82.9% in the test on UO-31 renal; 100% in the test with TK-10 renal; 64.9% with ACHN renal; 59.1% with CAKI-1 renal; 120% in the test on A498 renal. Besides, the growth in the test with MOLT-4 leukemia is 78.7%.
